Laboratory results from PubChem BioAssay AID1159580 (chemical genetic matrix, 2015).
Out of some 5,500 compounds screened, about 2,000 (36%) were called active. Inconclusive results (about 18%) are left out. Rule as the data show it: active = normalized growth mostly below about 0.91 (no sharp cut-off); inconclusive = no clear call, values can overlap the other calls; inactive = mostly above about 0.92. Some of the results follow.

Assay: chemical genetic growth profiling, strain panel (AID 1159580);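 also: tested at 20 µM; growth read once vehicle control cultures reached saturation at 30 °C; 1 = growth at the plate median or of vehicle wells; lower values mean less growth of the strain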
Conditions: S. cerevisiae deletion strains, growth OD

Measured: normalized growth

COc1cc(C(O)CN)ccc1O (stereo unspecified)
inactive: locus YAL040C, strain CLN3, stronger effect = lower value 1.01 | locus YCL061C, strain MRC1 (second series), stronger effect = lower value 1.01 | locus YDR363W, strain ESC2, stronger effect = lower value 1.02 | locus YER002W, strain NOP16, stronger effect = lower value 1.04 | locus YGR229C, strain SMI1, stronger effect = lower value 1.01 | locus YMR263W, strain SAP30, stronger effect = lower value 1.01 | locus YNL175C, strain NOP13, stronger effect = lower value 1.02 | locus YNL197C, strain WHI3, stronger effect = lower value 1.01 | locus YNL224C, strain SQS1, stronger effect = lower value 1 | locus YOR083W, strain WHI5 (second series), stronger effect = lower value 1.01 | locus YPL241C, strain CIN2, stronger effect = lower value 1
